# Screens (PubChem)
# A selection: hits, their analogues and other compounds. The true share with any hit is near 7.5%.
# SMN2 splice enh: SMN2 splice variant enhancement. AID 1458. 2.8% of 210,000 active. HEK293 SMN2-luciferase splicing reporter, luminescence, 30-36 h. Potency, µM (series often up to 46.1 µM), for inactives: top-dose activity change, positive = activation, usual class: activators; further: % of control where 0% means no effect; nearly all actives have a fitted effect of over 55% in size
#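 HEK293 cells carry an SMN2 […]–luciferase reporter in which exon 7 inclusion puts luciferase in frame. Cells were plated 10-12 h before compound addition, then incubated 30-36 h at 37C. ONE-Glo luminescence was read; sodium butyrate at 4.5 mM final served as control.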
# NPC1 prom act: NPC1 promoter activation. Huh7 NPC1 promoter luciferase reporter, 24 h. 2.4% of 320,000 active. Potency, µM (top dose mostly 9.22 µM), inactives show at the highest dose activation, hits mostly activators; further: % of control where 0% means no effect; nearly all actives have a fitted effect of over 60% in size
#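 Huh7 cells stably carrying NPC1 promoter–luciferase, plated in Opti-MEM with 10% FBS for 2 h, were exposed to compound in DMSO for 24 h at 37 °C; luciferase reagent was added for 10 min and luminescence read.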
# ELG1 genotoxic: inducers of genotoxicity in HEK293T ELG1-luciferase cells; 1.3% of 330,000 active; Potency, µM (series often up to 46 µM), for the others: at the highest dose activity change, positive = activation, hits mostly activators; HEK293T ELG1-luciferase reporter, luminescence, 16 h; further: % of control where 0% means no effect; nearly all actives have a fitted effect of over 60% in size
#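 Screening used a luciferase reporter fused to human ELG1 in HEK293T cells. Luminescence was read on a CCD plate imager after 16 hr exposure and 30 min ONE-Glo incubation.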
# Luc counter: blocks Kinase-Glo luciferase, a counter-screen artifact; 0.28% of 200,000 active; Kinase-Glo luciferase, ATP luminescence, 8 min; Potency, µM (doses to about 38.3 µM), without a hit: top-dose activity change, negative = inhibition, usual class: inhibitors; further: on the % scale 0 is the no-effect control and ±100 the full control effect; nearly all actives have a fitted effect of over 60% in size
#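 Compound is pinned into ATP-containing buffer (10 uM ATP, imidazole pH 7.2, 7 mM MgCl2). Kinase-Glo luciferase reagent is then added. Light output is recorded following an 8-min room-temperature incubation.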
# FLuc modulator: inhibits or activates purified firefly luciferase, miR-21 counter-screen; P08659; purified FLuc, Km substrates, luminescence inhibition; Potency, µM (doses to about 57.5 µM), for the others: top-dose activity change, negative = inhibition, hits mostly inhibitors; 6.9% of 360,000 active; AID 588342;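 further: plate controls were vehicle for no effect and reference inhibitor for full effect; nearly all actives have a fitted effect of over 55% in size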
# Target sequence (P08659 whole entry, looked up): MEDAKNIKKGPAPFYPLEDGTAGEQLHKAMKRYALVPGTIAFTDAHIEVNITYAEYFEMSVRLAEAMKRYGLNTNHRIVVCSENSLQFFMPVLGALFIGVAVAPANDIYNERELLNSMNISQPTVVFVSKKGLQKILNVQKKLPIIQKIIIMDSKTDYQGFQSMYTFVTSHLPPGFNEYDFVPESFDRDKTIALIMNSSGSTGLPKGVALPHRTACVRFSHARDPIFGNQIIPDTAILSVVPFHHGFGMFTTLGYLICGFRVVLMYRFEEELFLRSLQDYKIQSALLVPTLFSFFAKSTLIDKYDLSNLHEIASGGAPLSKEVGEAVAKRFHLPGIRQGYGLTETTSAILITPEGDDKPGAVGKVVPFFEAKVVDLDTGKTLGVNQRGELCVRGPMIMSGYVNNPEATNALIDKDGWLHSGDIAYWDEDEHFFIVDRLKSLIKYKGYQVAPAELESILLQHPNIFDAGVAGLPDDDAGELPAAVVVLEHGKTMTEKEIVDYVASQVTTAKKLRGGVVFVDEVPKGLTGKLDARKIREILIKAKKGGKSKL
#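 Biochemical qHTS of compounds, final roughly 60 µM downward over six points, against 10 nM purified firefly luciferase using Km concentrations of substrates (10 uM D-luciferin, 10 uM ATP) in Tris acetate pH 7.5 buffer; luminescence output.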
# Rab9 promoter act: activators of Rab9 promoter; Potency, µM (top dose mostly 9.22 µM), for the others: at the top dose activation, negative = inhibition, hits mostly activators; Huh7 Rab9 promoter-luciferase reporter, luminescence, 24 h; 2.8% of 320,000 active; AID 485297; further: % of control where 0% means no effect; nearly all actives have a fitted effect of over 60% in size
#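 Cells were plated at 1500 per well in reduced-serum medium with 10% FBS and left 2 h. Compound in DMSO was then added for 24 h at 37 °C. Reporter signal was read by luminescence after 10 min with luciferase detection reagent.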
# Numbers without * were called inactive; ? = inconclusive; / = not tested or not shown; [ ] = dose if it differs, or a comment. The call rests on the fitted dose curve; in most records, active means well fitted curve in the direction sought with a large enough effect; inconclusive means small, poorly fitted or top-dose-only effect, or another doubt; inactive means no such curve, though single readings can be large; an effect the other way counts as inactive or inconclusive. Potency means the concentration at half of the fitted maximal effect.
SMILES,SMN2 splice enh,NPC1 prom act,ELG1 genotoxic,Luc counter,FLuc modulator,Rab9 promoter act
COc1ccc(C(=O)Nc2nc3cc(OC)c(OC)cc3c(=O)[nH]2)cc1,-30%,-2%,1%,-1%,1%,-2%
COc1ccc(C(=O)Oc2ccc3c(-c4ccc(OC)cc4)cc(=O)oc3c2)cc1,-8%,/,/,-11%,/,/
COC(=O)N/N=C/c1ccc(Oc2ccccc2)cc1,11µM*,?,?,-3%,15µM*,?
Cn1cccc1C(=O)Nc1nc(-c2ccccn2)cs1,25%,2µM*,16%,11µM*,8.5µM*,1.8µM*
O=C(CSc1ncc(S(=O)(=O)c2ccccc2)c(=O)[nH]1)Nc1ccccc1Cl,/,-2%,-1%,/,3%,-2%
CC(C)(N)C(=O)N[C@@H]1C(=O)N2[C@@H]1SC(C)(C)[C@H]2C(=O)O,-9%[9.22 µM],/,/,0%[7.66 µM],/,/
O=C(Nc1nc2c(Cl)cccc2s1)c1ccc([N+](=O)[O-])o1,/,-2%,-12%,/,?,9%
C/C(=C\C(=O)c1ccccc1)NNC(=O)c1ccc(Cl)cc1,/,-2%,2%,/,-16%,8%
Cc1cc2cc(CCNC(=O)c3cccs3)c(=O)[nH]c2cc1C,13µM*,2.8µM*,?,0%,13µM*,3.2µM*
Nc1c(C(O)(C(F)(F)F)C(F)(F)F)cc(C(O)(C(F)(F)F)C(F)(F)F)c2ccccc12,-74%,-10%,-10%,-3%,-3%,-9%
COc1ccc(CCNC(=O)Cn2nnc(-c3ccc(N4CCOCC4)cc3)n2)cc1OC,?,3%,8%,-8%,3µM*,?
Cc1nc2ccc(S(=O)(=O)NCC(=O)Nc3cccc(F)c3)cc2s1,0%,-10%,0%,5%,-2%,1%
O=C(Nc1ccc(S(=O)(=O)N2CCCCCC2)cc1)c1ccco1,?,21%,?,-2%,?,?
O=C(NC1CCCC1)c1cc(-c2ccc(F)cc2)on1,/,1µM*,4.6µM*,/,4.8µM*,1.8µM*
Cc1cc(C(=O)COc2cccc(-n3cnnn3)c2)c(C)n1-c1ccccc1,-32%,3%,-9%,0%,3µM*,23%
O=c1c2c3c(sc2nc2n1CCCCC2)C(O)CCC3 (stereo not given),/,?,?,-5%,?,2.8µM*
CCOc1ccc(NC(=O)c2cccc3ccccc23)cc1,/,-11%,4%,/,-17%,14%
Cn1c(SCc2nc3ccccc3s2)nnc1-c1cccs1,-12%,18%,?,-11%,?,6%
COc1cc(NC(=O)C(CCSC)NS(=O)(=O)c2ccc3c(c2)oc(=O)n3C)cc(OC)c1 (stereo not given),/,/,/,/,-4%,/
O=C(Nc1cccc(S(=O)(=O)N2CCOCC2)c1)c1ccc2c(=O)n3c(nc2c1)CCCCC3,-68%,-10%,-18%,-2%,?,-9%
Cc1nc2nc(C)c(CCC(=O)NCCc3ccccc3)c(C)n2n1,6%,/,/,/,-6%,/
N#C/C(=C\c1ccc(F)c(Br)c1)C(=O)NC1CC1,/,3.2µM*,10µM*,/,?,4µM*
CSc1ccccc1NC(=O)CSCc1ccc(C)cc1,-14%,-18%,-2%,1%,-11%,3%
COc1cccc(CN2CCN(C(=O)CCc3nnc(C4CCCCC4)o3)CC2=O)c1,/,-2%,0%,/,-7%,2%
Cc1cccc(-c2noc(CN(C3CCCCC3)S(=O)(=O)c3ccc(F)cc3)n2)c1,-7%,/,/,/,-9%,/
SMILES,SMN2 splice enh,NPC1 prom act,ELG1 genotoxic,Luc counter,FLuc modulator,Rab9 promoter act
COc1cc(/C=N/Nc2ccc(S(N)(=O)=O)cc2[N+](=O)[O-])cc(OC)c1O,/,2%,3%,/,?,-4%
COc1ccc(-c2nc(C)c(CCNC(=O)C(=O)Nc3cc(C)cc(C)c3)s2)cc1OC,/,/,/,/,2%,/
Nc1nonc1-c1noc(CCCN2C(=O)c3ccccc3C2=O)n1,?,?,?,-3%,24µM*,?
O=C(Nc1ccc2nc3n(c(=O)c2c1)CCCC3)c1cccc(F)c1,/,23%,2%,/,?,?
COc1ccc(/C=N/NC(N)=S)cc1OC(=O)c1cccc2ccccc12,-47%,1%,-5%,-4%,6µM*,5%
O=C(/C=C/c1cccc(F)c1)N1CCc2ccccc21,2.5µM*,1.1µM*,1.8µM*,?,0.85µM*,0.63µM*
C/C(=N\NC(=O)c1cc(-c2ccco2)nc2ccccc12)c1cccnc1,0%,13%,2%,-15%,13µM*,16%
FC(F)Sc1ccc(NC(=S)NCC2CCCCC2)cc1,25%,8%,?,-2%,24µM*,8%
CC(C)(C)c1ccc(C(=O)NCCc2csc3nc(-c4ccccc4F)nn23)cc1,/,/,/,/,12µM*,/
CN1CCN(C(=O)c2cc(Cl)ccc2NC(=O)c2ccc(Cl)cc2Cl)CC1,/,-2%,0%,/,1%,3%
CCN(CC)C(=O)c1sc2c(c1C)c(=O)n(-c1ccc(Cl)c(Cl)c1)c(=O)n2Cc1cc(=O)n2ccccc2n1,/,/,/,/,3%,/
Cc1ccc(C)n1-c1cccc(C(=O)O)c1,19%,-3%,-3%,-4%,1%,-4%
Cc1cc(NC(=O)CSC2=NS(=O)(=O)c3ccccc3N2)no1,/,-2%,0%,/,-9%,-1%
Cc1cccc(OCCSc2nnc(-c3cccs3)o2)c1,/,/,/,/,-17%,/
O=C1/C(=C/c2cccs2)COc2ccccc21,-2%,-2%,?,?,1.3µM*,15%
O=C(Nc1ccccc1)c1ccccc1O,-4%,26%,?,8%,11µM*,26%
CCCCOC(=O)c1ccc(NC(=O)c2ocnc2C)cc1,-8%,19%,5%,-5%,17µM*,21%
COc1ccc(-c2cc(C(=O)OC3CCOC3=O)c3ccccc3n2)cc1 (stereo not given),5%,2%,9%,1%,7.6µM*,-5%
COc1ccc(CNCc2ccc3c(c2)n(C)c(=O)n3C)cc1,/,/,/,/,0%,/
COc1ccc(Nc2nc3ccc(Cl)cc3n3nnnc23)cc1OC,9%,/,/,/,?,/
CC(C)(C)c1ccc(NC(=O)COc2ccc(-n3ccnc3)cc2)cc1,/,0%,-4%,-4%,15µM*,-23%
